Structures can show the parent of a compound that is named as a salt.
Test system: Plasmodium falciparum NF54/iGP1_RE9H ulg8 stage V gametocytes
Experiment: gametocyte viability (luciferase signal relative to DMSO control) (% of DMSO control); higher = less gametocytocidal activity, active = 50 or less
Details: concentration: 1 µM; exposure time: 72 h
Protocol: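 Synchronous P. falciparum NF54/iGP1_RE9H ulg8 mature stage V gametocytes (day 12) were exposed to Cayman Epigenetics Screening Library compounds at 10 µM or 1 µM for 72 h at 37 °C. Viability was read as RE9H luciferase bioluminescence, normalised to DMSO plate controls (100%); 50 µM methylene blue was the positive control.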

| Compound | gametocyte viability |
| --- | --- |
| COc1ccc(CCc2nc3cc(-c4c(C)noc4C)ccc3n2C[C@H](C)N2CCOCC2)cc1Cl | 78.4 (inactive) |
| Nc1nc(=S)c2[nH]cnc2[nH]1 [6-Thioguanine] | 90.1 (inactive) |
| CCC(=O)N1CCOc2c(cc(-c3ccc(OC)c(OC)c3)cc2OC[C@H]2CCCN(C)C2)C1 [I-CBP112 (hydrochloride)] | 84.5 (inactive) |
| CCCc1cc2c(N3CCN(C4=NCC(C)(C)S4)CC3)ncnc2s1 [MI-2 (hydrochloride)] | 80.6 (inactive) |
| CC(C(=O)Nc1cccc(/N=C/c2c(O)ccc3ccccc23)c1)c1ccccc1 (stereo not given) [Salermide] | 88.8 (inactive) |
| Cc1ccc(-n2sc3ccccc3c2=O)cc1 | 90.8 (inactive) |
| COc1cc2nc(N3CCCC3)nc(NCCCCCN3CCCC3)c2cc1OC | 92.2 (inactive) |
| Cc1[nH]c2ccccc2c1CCNCc1ccc(/C=C/C(=O)NO)cc1 [Panobinostat] | 60.2 (inactive) |
| Cn1cc(C(=O)Nc2ccc3c(c2)OCCO3)c2ccccc2c1=O | 82.7 (inactive) |
| Cc1nn(C)cc1CN1CCC(c2ccc(C(=O)Nc3ccccc3N)cc2)CC1 | 86 (inactive) |
| Nc1ccccc1NC(=O)CCCCCC(=O)Nc1ccccc1 | 88.7 (inactive) |
| Nc1ccccc1NC(=O)c1cnccn1 | 96.3 (inactive) |
| COc1cc2c(NC3CCN(C(C)C)CC3)nc(C3CCCCC3)nc2cc1OCCCN1CCCC1 | 77.7 (inactive) |
| COC(=O)c1ccc2c(c1)nc(NC(=O)c1ccccc1)n2CCCc1ccccc1 | 86.9 (inactive) |
| CN1CCN(C(=O)CNC2CC2c2ccc(OCc3ccccc3)cc2)CC1 (stereo not given) [RN-1 (hydrochloride)] | 89.1 (inactive) |
| CN1CCN(c2ccc(-c3cccc(CN4CCOCC4)c3)cc2NC(=O)c2c[nH]c(=O)cc2C(F)(F)F)CC1 | 89.4 (inactive) |
| CC(C)C(=O)SCCCCCCC(=O)Nc1nc(-c2ccccc2)cs1 | 82.8 (inactive) |
| O=c1[nH]c(=S)[nH]c(-c2ccccc2)c1Cc1c(O)ccc2ccccc12 [SIRT1/2 Inhibitor IV] | 84.7 (inactive) |
| O=C(NC[C@H](O)CN1CCc2ccccc2C1)c1cc(NC2COC2)ncn1 | 90 (inactive) |
| O=C(NCC(=O)N1CCCC1)Nc1ccc2cnccc2c1 | 91.7 (inactive) |

Same assay, conditions: concentration: 10 µM; exposure time: 72 h

| Compound | gametocyte viability |
| --- | --- |
| COc1ccc(CCc2nc3cc(-c4c(C)noc4C)ccc3n2C[C@H](C)N2CCOCC2)cc1Cl | 68.6 (inactive) |
| Nc1nc(=S)c2[nH]cnc2[nH]1 [6-Thioguanine] | 94.6 (inactive) |
| CCC(=O)N1CCOc2c(cc(-c3ccc(OC)c(OC)c3)cc2OC[C@H]2CCCN(C)C2)C1 [I-CBP112 (hydrochloride)] | 86.9 (inactive) |
| CCCc1cc2c(N3CCN(C4=NCC(C)(C)S4)CC3)ncnc2s1 [MI-2 (hydrochloride)] | 63.3 (inactive) |
| CC(C(=O)Nc1cccc(/N=C/c2c(O)ccc3ccccc23)c1)c1ccccc1 (stereo not given) [Salermide] | 88.4 (inactive) |
| Cc1ccc(-n2sc3ccccc3c2=O)cc1 | 59.8 (inactive) |
| COc1cc2nc(N3CCCC3)nc(NCCCCCN3CCCC3)c2cc1OC | 18.9 (active) |
| Cc1[nH]c2ccccc2c1CCNCc1ccc(/C=C/C(=O)NO)cc1 [Panobinostat] | 61.4 (inactive) |
| Cn1cc(C(=O)Nc2ccc3c(c2)OCCO3)c2ccccc2c1=O | 79.9 (inactive) |
| Cc1nn(C)cc1CN1CCC(c2ccc(C(=O)Nc3ccccc3N)cc2)CC1 | 90.2 (inactive) |
| Nc1ccccc1NC(=O)CCCCCC(=O)Nc1ccccc1 | 96.1 (inactive) |
| Nc1ccccc1NC(=O)c1cnccn1 | 89.4 (inactive) |
| COc1cc2c(NC3CCN(C(C)C)CC3)nc(C3CCCCC3)nc2cc1OCCCN1CCCC1 | 15.4 (active) |
| COC(=O)c1ccc2c(c1)nc(NC(=O)c1ccccc1)n2CCCc1ccccc1 | 54.7 (inactive) |
| CN1CCN(C(=O)CNC2CC2c2ccc(OCc3ccccc3)cc2)CC1 (stereo not given) [RN-1 (hydrochloride)] | 72.8 (inactive) |
| CN1CCN(c2ccc(-c3cccc(CN4CCOCC4)c3)cc2NC(=O)c2c[nH]c(=O)cc2C(F)(F)F)CC1 | 94.1 (inactive) |
| CC(C)C(=O)SCCCCCCC(=O)Nc1nc(-c2ccccc2)cs1 | 79.7 (inactive) |
| O=c1[nH]c(=S)[nH]c(-c2ccccc2)c1Cc1c(O)ccc2ccccc12 [SIRT1/2 Inhibitor IV] | 87.5 (inactive) |
| O=C(NC[C@H](O)CN1CCc2ccccc2C1)c1cc(NC2COC2)ncn1 | 89.1 (inactive) |
| O=C(NCC(=O)N1CCCC1)Nc1ccc2cnccc2c1 | 93.4 (inactive) |
